Experimental data reported in PubChem BioAssay (NCATS).
Results filed as inconclusive are left out. A number with no mark means an inactive call. Activity calls are given as the source filed them. Calls follow the shape of the full dose curve.

test: A High-Content qHTS Against Drug Library for the Identification of Small Molecules that Inhibit DYT1 Early Onset Primary Dystonia-Associated Cell Pathology (AID 1645839); conditions: HEK293 Flp-In EGFP-delE TorsinA, punctate imaging, 48 h; series mostly up to 91.7 µM; % pathology change, negative = correction: at the top concentration
Excerpt: Nicole Calakos M.D., Ph.D.
Duke University School of Medicine, Durham, NC
In DYT1 dystonia due to delGAG in the TOR1A gene, there is a robust and widely replicated finding of TorsinA protein mislocalization caused when the mutant protein is in excess of the wildtype protein (1-7). Stable HEK293 cell lines were created that replicate this phenomenon. Inducible expression of an EGFP-hu delE TorsinA encoding cDNA causes pronounced punctate cellular distribution. […] This phenotypic difference in EGFP-huTorsinA fusion protein distribution serves as an indicator of cell pathology. […] RNAi screen results with the assay were validated in DYT1 patient cell phenotypes, intersected with a known dystonia gene, and led to discovery of new human genetic dystonia associations.
The bioassay described herein is a high-content image screen with two readouts. The "%pathology" readout is the primary qHTS data channel, while the "cellcount" is the counterscreen qHTS channel. Desired active compounds are those that show inhibition in %pathology channel but no activity or minimal toxicity in cellcount readout.
1. Kustedjo, K., Bracey, M.H., and Cravatt, B.F. (2000). […] J. Biol. Chem. 275, 27933 - 27939.
2. Bragg, D.C., Kaufman, C.A., Kock, N., and Breakefield, X.O. (2004). Inhibition of N-linked glycosylation prevents inclusion formation by the dystonia-related mutant form of torsinA. Mol. Cell. Neurosci. 27, 417 - 426.
3. Gonzalez-Alegre, P., and Paulson, H.L. (2004). Aberrant Cellular Behavior of Mutant TorsinA Implicates Nuclear Envelope Dysfunction in DYT1 Dystonia. J. Neurosci. 24, 2593 - 2601.
4. Goodchild, R.E., and Dauer, W.T. (2004). Mislocalization to the nuclear envelope: an effect of the dystonia-causing torsinA mutation. Proc. Natl. Acad. Sci. U. S. A. 101, 847 - 852.
5. Kock, N., Allchorne, A.J., Sena-Esteves, M., Woolf, C.J., and Breakefield, X.O. (2006). RNAi blocks DYT1 mutant torsinA inclusions in neurons. Neurosci. Lett. 395, 201 - 205.
6. Hewett, J.W., Nery, F.C., Niland, B., Ge, P., Tan, P., Hadwiger, P., Tannous, B.A., Sah, D.W.Y., and Breakefield, X.O. (2008). siRNA knock-down of mutant torsinA restores processing through secretory pathway in DYT1 dystonia cells. Hum. Mol. Genet. 17, 1436 - 1445.
7. Calakos, N., Patel, V.D., Gottron, M., Wang, G., Tran-Viet, K.N., Brewington, D., Beyer, J.L., Steffens, D.C., Krishnan, R.R., and Zuchner, S. (2010). Functional evidence implicating a novel TOR1A mutation in idiopathic, late-onset focal dystonia. J. Med. Genet. 47, 646 - 650.
8. Rittiner* JE, Caffall* ZF, Hernandez-Martinez R, Sanderson SM, Pearson JL, Tsukayama KK, Liu AY, Xiao C, Tracy S, Shipman MK, Hickey P, Johnson J, Scott B, Stacy M, Saunders-Pullman R, Bressman S, Simonyan K, Sharma N, Ozelius LJ, Cirulli ET, Calakos N. Functional Genomic Analyses of Mendelian and Sporadic Disease Identify Impaired eIF2alpha Signaling as a Generalizable Mechanism for Dystonia. Neuron. 2016 Dec 21;92(6):1238-1251. doi: 10.1016/j.neuron.2016.11.012. Epub 2016 Dec 8. PMID: 27939583; PMCID: PMC5320521.
High-content, High-throughput Drug Screening Assay
The TorsinA mislocalization assay was modified from the previously published assay to accommodate compound testing in 1536 well format.1 Briefly, Flp-In T-REx 293 cells from Invitrogen in which a single copy of a cDNA is recombined into a specific genomic locus was used to create tetracycline-inducible expression of cDNA encoding either EGFP-hTOR1A (WT) or EGFP-delE hTOR1A (DYT1). WT and DYT1 cells were diluted to a concentration of 2 x 10^5 cells/mL in reduced serum media (DMEM High Glucose containing 1% tetracycline-tested FBS, 2 mM L-Glutamine, and 1% Penicillin/Streptomycin). 4 µl of WT cells and 4 µl of DTY1 cells were added to column 1 and columns 2-48, respectively, of a poly-D-lysine-coated, low base, black, clear bottom 1536 well plate (Corning, Corning, NY) using the BioRAPTR FRD Microfluidic Workstation (Beckman Coulter, Indianapolis, IN). The final cell number was 800 cells/well. […]
Potency is read from the fitted curve at half-maximal effect.

Compound	% pathology change, negative = correction	Potency
O=C(O)CCCOc1ccc(Cl)cc1Cl	-13.6%	
c1cc2ccc3cccc4ccc(c1)c2c34	16.5% [at 104 µM]	
CN[C@@H](C)[C@H](O)c1ccccc1	8.8% [at 46.1 µM]	
CC1(C)CC/C(=C/c2ccc(Cl)cc2)C1(O)Cn1cncn1 (stereo not given)	-18.1%	
S=C(SSC(=S)N1CCCCC1)N1CCCCC1	-27% [at 46.1 µM]	
O=C(O)COc1nc(Cl)c(Cl)cc1Cl	-11%	
O=C(O)C(Cl)Cl	6.24% [at 46.1 µM]	
CCOCCOC(C)=O	12.8%	
COCCOCCO	17.1%	
COC(=O)c1cncn1C(C)c1ccccc1 (stereo not given)	-0.762% [at 46.1 µM]	
O=S(=O)(O)C(F)(F)C(F)(F)C(F)(F)C(F)(F)F	22.4% [at 104 µM]	
O=C(O)COc1ccccc1	15.4% [at 46.1 µM]	
CCC1(CCC(C)C)C(=O)NC(=O)NC1=O	2.79%	
O=S(=O)(c1ccc(Cl)cc1)c1ccc(Cl)cc1	19.8%	
CO/C=C(/C(=O)OC)c1ccccc1Oc1cc(Oc2ccccc2C#N)ncn1	-12.6%	
O=[N+]([O-])c1c(Cl)c(Cl)cc(Cl)c1Cl	-10.6%	
CC[N+]1(CCOC(=O)C(O)(c2ccccc2)c2ccccc2)CCCCC1	0.837% [at 46.1 µM]	
CC1=C(C(=O)O)N2C(=O)[C@@H](N)[C@H]2SC1	1.33% [at 19.1 µM]	
O=[N+]([O-])c1cc([N+](=O)[O-])c2ccccc2c1	-22.2%	
Cc1cc(O)ccc1Cl	0.684% [at 46.1 µM]	

Compound	% pathology change, negative = correction	Potency
O=[N+]([O-])/N=C1\NCCN1Cc1ccc(Cl)nc1	8.62% [at 46.1 µM]	
O=C(Nc1ccccc1-c1ccc(Cl)cc1)c1cccnc1Cl	-24.3%	
CCCCOC(=O)c1ccccc1C(=O)OCc1ccccc1	14.7%	
C=CCC1=C(C)C(OC(=O)C2C(C=C(C)C)C2(C)C)CC1=O (stereo not given)	-23.3%	
Fc1cc(Br)ccc1CBr	-1.2% [at 46.1 µM]	
CCO/N=C(\CC)C1=C(O)CC(c2c(C)cc(C)cc2C)CC1=O (stereo not given)	-21.5%	
CS(=O)(=O)c1ccc(C(=O)C2C(=O)CCCC2=O)c([N+](=O)[O-])c1	-17%	
Cc1ccc(Cl)c(O)c1	0.915% [at 46.1 µM]	
OCCCBr	20.1%	
CCC(=O)O[C@@H]1C=C2CCC3C(CCC4(C)C3CC[C@@H]4OC(=O)CC)C2CC1 (stereo not given in full)	0.31% [at 46.1 µM]	
Oc1ccc2c3c1O[C@H]1[C@@H](O)C=C[C@H]4[C@@H](C2)NCC[C@@]341	-1.21% [at 104 µM]	
CC(C)(C)C(O)C(Oc1ccc(Cl)cc1)n1cncn1 (stereo not given)	-16.3%	
CC(C)(C)NC[C@H](O)c1ccc(O)cc1Cl	19.4% [at 46.1 µM]	
CC(=O)[O][Hg][c]1ccccc1		2.82 µM (active)
C1CCC(NC2CCCCC2)CC1	15.5% [at 46.1 µM]	
CCCCCCCCCCCCCCCC[N+](C)(C)C		12.6 µM (active)
CCOP(=O)(NC(C)C)Oc1ccc(SC)c(C)c1 (stereo not given)	-8.21%	
CC(Cc1ccc(O)cc1)NCC(O)c1cc(O)cc(O)c1 (stereo not given)	16.8% [at 46.1 µM]	
CCCCC(CC)COC(=O)c1ccccc1C(=O)OCC(CC)CCCC (stereo not given)	10.9%	
CC(O)CN1CCN(CC(=O)[O-])CCN(CC(=O)[O-])CCN(CC(=O)[O-])CC1.[Gd+3] (stereo not given)	3.47% [at 46.1 µM]	
